Reference: PubChem BioAssay AID1159580 (chemical genetic matrix, 2015)
Where “and” joins values, the source holds several entries; their conditions need not be identical. Equal entries are not always repeated. Screen size: about 5,500 compounds; about 2,000 (36%) were called active. Not shown: some 18% with an inconclusive outcome. Rule as the data show it: active = normalized growth mostly below about 0.91 (no sharp cut-off); inconclusive = no clear call, values can overlap the other calls; inactive = mostly above about 0.92. The list shows a part of the results.

Assay: chemical genetic growth profiling, strain panel (AID 1159580);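 also: tested at 20 µM; growth read once vehicle control cultures reached saturation at 30 °C; 1 = growth at the plate median or of vehicle wells; lower values mean less growth of the strain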
Settings: S. cerevisiae deletion strains, growth OD

Measured: normalized growth

CC(=O)O[C@H]1C(=O)[C@@]2(C)C([C@H](OC(=O)c3ccccc3)[C@]3(O)C[C@H](OC(=O)[C@H](O)[C@@H](NC(=O)c4ccccc4)c4ccccc4)C(C)=C1C3(C)C)[C@]1(OC(C)=O)CO[C@@H]1C[C@@H]2O (stereo partly specified)
active: locus YDL192W, strain arf1, hits give low values 1.14 [resistant] | locus YDR502C, strain sam2, hits give low values 1.16 [resistant] | locus YER155C, strain BEM2 (second series), hits give low values 0.824 | locus YHR200W, strain rpn10, hits give low values 1.17 [resistant] | locus YIR030C, strain dcg1, hits give low values 1.09 [resistant] | locus YJL168C, strain set2, hits give low values 1.07 [resistant]
inactive: locus YAL013W, strain DEP1, hits give low values 1.08 | locus YAL021C, strain ccr4, hits give low values 0.995 | locus YAL026C, strain drs2, hits give low values 0.979 | locus YAL030W, strain snc1, hits give low values 1 | locus YBL061C, strain skt5, hits give low values 1.01 | locus YBR009C, strain hhf1, hits give low values 0.989 | locus YBR021W, strain FUR4, hits give low values 1.05 | locus YBR023C, strain chs3, hits give low values 1.01 | locus YBR171W, strain sec66, hits give low values 0.991 | locus YBR229C, strain ROT2, hits give low values 1.02 | locus YBR231C, strain swc5, hits give low values 1.02 | locus YBR279W, strain paf1, hits give low values 0.994 | locus YCL011C, strain gbp2, hits give low values 1.02 | locus YCL016C, strain dcc1, hits give low values 1.04 | locus YCL029C, strain bik1, hits give low values 1.05 | locus YCL061C, strain MRC1, hits give low values 1.01 | locus YCL069W, strain vba3, hits give low values 1.01 | locus YCR088W, strain abp1, hits give low values 1 | locus YDL005C, strain med2, hits give low values 1 | locus YDL035C, strain GPR1, hits give low values 1.06 | locus YDL040C, strain nat1, hits give low values 1 | locus YDL074C, strain BRE1, hits give low values 1.05 | locus YDL101C, strain DUN1, hits give low values 1.03 | locus YDL134C, strain PPH21, hits give low values 1.03 | locus YDL185W, strain tfp1, hits give low values 0.936 | locus YDR001C, strain nth1, hits give low values 1.02 | locus YDR069C, strain doa4, hits give low values 0.975 | locus YDR101C, strain arx1, hits give low values 1.07 | locus YDR137W, strain rgp1, hits give low values 1.02 | locus YDR150W, strain NUM1, hits give low values 1.03 | locus YDR159W, strain sac3, hits give low values 0.975 | locus YDR162C, strain NBP2, hits give low values 1.04 | locus YDR195W, strain ref2 0.994 | locus YDR297W, strain sur2, hits give low values 0.996 | locus YDR318W, strain mcm21, hits give low values 1.07 | locus YDR334W, strain swr1, hits give low values 1 | locus YDR335W, strain msn5, hits give low values 1 | locus YDR388W, hits give low values 1.06 | locus YDR392W, strain spt3, hits give low values 0.79 | locus YEL003W, strain gim4, hits give low values 0.979 | locus YEL037C, strain rad23, hits give low values 1.02 | locus YEL061C, strain CIN8 (second series), hits give low values 0.989 | locus YEL061C, strain CIN8, hits give low values 1.05 | locus YER015W, strain faa2, hits give low values 0.997 | locus YER016W, strain bim1, hits give low values 1.01 | locus YER110C, hits give low values 1.1 | locus YER111C, strain swi4, hits give low values 1.02 | locus YER155C, strain BEM2, hits give low values 1.03 | locus YER167W, strain BCK2, hits give low values 1.04 | locus YFR010W, strain ubp6, hits give low values 0.988 | locus YGL078C, strain dbp3, hits give low values 1.02 | locus YGL086W, strain mad1, hits give low values 0.944 | locus YGL167C, strain pmr1, hits give low values 0.994 | locus YGL173C, strain kem1, hits give low values 1 | locus YGL227W, strain vid30, hits give low values 1.02 | locus YGL240W, strain doc1, hits give low values 0.968 | locus YGL248W, strain PDE1, hits give low values 1.03 | locus YGL253W, strain hxk2, hits give low values 0.95 | locus YGR078C, strain PAC10, hits give low values 1.04 | locus YGR135W, strain pre9, hits give low values 1.05 | locus YGR229C, strain SMI1, hits give low values 1.13 | locus YGR252W, strain gcn5, hits give low values 1.13 | locus YHR013C, strain ard1, hits give low values 0.991 | locus YHR027C, strain rpn1, hits give low values 0.988 | locus YHR030C, strain SLT2, hits give low values 1.03 and 0.96 | locus YHR079C, strain IRE1 (second series), hits give low values 1.03 | locus YHR079C, strain IRE1, hits give low values 1 | locus YHR094C, strain hxt1, hits give low values 1.05 | locus YHR129C, strain ARP1, hits give low values 1.03 | locus YHR142W, strain chs7, hits give low values 1 | locus YIL066C, strain RNR3, hits give low values 1.03 | locus YIL073C, strain SPO22, hits give low values 1.04 | locus YIL125W, strain kgd1, hits give low values 1.06 | locus YJL092W, strain hpr5, hits give low values 1.01 | locus YJL095W, strain BCK1 (second series), hits give low values 1 | locus YJL095W, strain BCK1, hits give low values 1.03 and 0.973 | locus YJL115W, strain asf1, hits give low values 1.01 | locus YJL129C, strain trk1, hits give low values 0.992 | locus YJL134W, strain LCB3, hits give low values 1.03 | locus YJL154C, strain vps35, hits give low values 1 | locus YJL164C, strain tpk1, hits give low values 0.969 | locus YJL166W, strain qcr8, hits give low values 1.01 | locus YJL187C, strain SWE1 (second series), hits give low values 1.03 | locus YJL187C, strain SWE1, hits give low values 0.986 | locus YJR043C, strain POL32, hits give low values 1.06
